Screen size: about 1,200 compounds; about 210 (18%) were called active. No stated cut-off is given here; in the data, active means inhibition above about 30%; inactive means the rest. Only a sample is shown.

The test can be described thus: fluorescence readout artefact check – biochemical, HTRF, uHTS, artefact control for SUMOylation inhibitor project, confirmation (AID 2069). The conditions noted are these: HTRF interference counterscreen, at 35 µM, hits give high values.
In general, inhibition refers to the relative decrease from the control value, in per cent. With `CC(=O)c1cccc(NC(=S)Nc2cccc3ccccc23)c1`, the inhibition was 0.85% (inactive). The same measure for `CC1CCN(Cc2cc(=O)oc3cc(O)c(Cl)cc23)CC1`: 50.5% (active); for `S=C(NCc1ccc2c(c1)OCO2)Nc1ccc2nsnc2c1`: -0.25% (inactive). As to `Cn1c2ccc(Cl)cc2c2nc3ccccc3nc21`, the inhibition was 21.9% (inactive). As for `COc1cc(OC)c(/C=N/NC(=O)c2ccc(NC(C)=O)cc2)cc1Br`, the figure is 23.1% (inactive); as for `N#Cc1c(N)n(CCOC(=O)c2ccc(Cl)cc2)c2nc3ccccc3nc12`, 10.8% (inactive). Consider `C=CCNC(=O)c1c(N)n(-c2cccc(S(N)(=O)=O)c2)c2nc3ccccc3nc12`, for which the inhibition is 33% (active). On to `N#C/C(=C\c1ccc(O)c(O)c1)C(=O)Nc1cccc2ncccc12`, for which the inhibition was 8.1% (inactive). On to `Nc1ccc(Br)c2cccnc12`, for which the inhibition was 11.4% (inactive). The same measure for `CC1=NN(c2ccc(Cl)cc2)C(=O)C1C(c1cccc(O)c1)c1c(C)[nH]n(-c2ccc(Cl)cc2)c1=O` (stereo unspecified): -23.6% (inactive); for `CCOc1cc2c(C#N)c(N3CCCCC3)nc(N)c2c(N)n1`: 20.6% (inactive); for `Cc1cccn2c(=O)c3cc(C#N)c(=NC(=O)c4ccco4)n(Cc4ccco4)c3nc12`: 23.1% (inactive). As for `COCCn1c(N)c(C#N)c2nc3ccccc3nc21`, the figure is 43.9% (active); as for `COc1ccc(Cc2n[nH]c(=S)n2NC(=O)Nc2ccc(C)cc2)cc1`, 20.8% (inactive); as for `Cc1cc2n(n1)SC(Nc1cccc3ccccc13)N2` (stereo unspecified), -6.45% (inactive). As to `O=C(/C=C/c1ccco1)NC(=S)NNC(=O)c1ccco1`, the inhibition is -18.9% (inactive). For `COc1ccc(-c2csc(NC(=S)NC(=O)/C=C/c3ccco3)n2)cc1OC`, the inhibition is 10.6% (inactive). `Cc1cc(C(=O)N/N=C/c2ccc(-c3ccc(C)c(Cl)c3)o2)n[nH]1`: the inhibition is 4.9% (inactive). Turning to `CCn1c2ccccc2c2c3ncc4cccn4c3ccc21`, the inhibition is 31.1% (active).

As to `O=C(NC1(O)C(=O)c2ccccc2C1=O)c1c(Cl)cccc1Cl`, the inhibition is 50.4% (active). In the case of `COCCn1c(-c2cccs2)csc1=Nc1cccnc1`, the inhibition was 3.35% (inactive). The same measure for `NS(=O)(=O)c1ccc(NC(=O)c2ccc(-c3ccccc3)cc2)cc1`: -3.1% (inactive); for `CC(C)c1ccc(NC(=O)C[n+]2ccn(C3=C([O-])c4ccccc4C3=O)c2)cc1`: -10.2% (inactive). As to `Cc1ccc(C)c(S(=O)(=O)c2c(N)n(/N=C/c3ccco3)c3nc4ccccc4nc23)c1`, the inhibition is -11.7% (inactive). In the case of `CCc1c(C)c2cc(Cl)c(O)c(CN(C)C)c2oc1=O`, the inhibition was 37.2% (active). The same measure for `O=C(N/N=C/c1ccc(O)c2ncccc12)c1cccc(Br)c1`: -4.25% (inactive); for `c1coc(-c2nnc(-c3ccco3)nn2)c1`: 7.95% (inactive); for `COc1cc2c(C#N)c(N3CCN(C)CC3)nc(N)c2c(N)n1`: 43.2% (active). `COc1cccc(OC)c1C(=O)N1CCNCC1`: the inhibition is -12.3% (inactive). The same measure for `N#Cc1c(N)n(-c2cccc(C(=O)O)c2)c2nc3ccccc3nc12`: 33.5% (active); for `COc1ccc(OC)c(S(=O)(=O)NCCc2cn3ccsc3n2)c1`: -8.15% (inactive). As for `CCOc1ccc(-n2c(SCC(=O)Nc3ccc(CC)cc3)nc3n[nH]c(C)c3c2=N)cc1`, the figure is 23.6% (inactive); as for `COc1ccc2nc3ccccc3nc2c1N`, -67.2% (inactive); as for `CCc1ccc2nc(NC(=O)c3ccc4c(=O)[nH]c(CN5CCOCC5)nc4c3)sc2c1`, 29.9% (inactive). As for `COc1cc(/C=C2\C(=O)N(CCC#N)N=C2C)c(Br)cc1OC(C)C`, the figure is -5.4% (inactive); as for `O=c1c2ccccc2nc(COc2ccccc2)n1/N=C/c1cc([N+](=O)[O-])ccc1O`, -7.1% (inactive); as for `O=C(CCCN1C(=O)/C(=C/c2ccco2)SC1=S)Nc1ccccc1C(=O)O`, 1.8% (inactive).

For the compound `O=c1[nH]c(Nc2ccc(F)cc2)cc2ccccc12`, the inhibition was 29.8% (inactive). For `COc1ccc2oc(=O)c(C(=O)NCc3ccco3)cc2c1`, the inhibition was 48.4% (active). In the case of `CCN(CC)C(=O)COc1ccc2oc(-c3ccco3)cc(=O)c2c1`, the inhibition was 43.6% (active). Regarding `Cc1ccccc1C(=O)Nc1cccc(C(=O)N/N=C/c2cc(Cl)cc([N+](=O)[O-])c2O)c1`, the inhibition is -53.5% (inactive). `Nc1c(C(=O)N/N=C/c2cccnc2)oc2nc(-c3ccco3)cc(-c3ccco3)c12`: the inhibition was 20% (inactive). The same measure for `Cc1cc(/C=N/n2c(COc3ccccc3C)nc3ccccc3c2=O)c(O)c([N+](=O)[O-])c1`: -15.5% (inactive). As for `Cc1occc1C(=O)N1CCN(c2ccccc2)CC1`, the figure is 0.55% (inactive). For `O=C(NC(=S)Nc1cccc2c(O)cccc12)c1ccccc1[N+](=O)[O-]`, the inhibition is -1.65% (inactive).

For `COCCNC(=S)Nc1ccc2nsnc2c1`, the inhibition is -1.2% (inactive).

In the case of `Cc1nc2ccccc2c(=O)n1/N=C/c1ccc(O)c(O)c1O`, the inhibition was 7.15% (inactive). With `CCN(C(=S)Nc1cc(S(=O)(=O)N2CCOCC2)ccc1Cl)c1cccc2ccccc12`, the inhibition was -26.1% (inactive). As for `O=C(/C=C/c1ccco1)Nc1cccc2cccnc12`, the figure is 2.9% (inactive); as for `O=C(Cc1cc(=O)oc2cc(O)ccc12)NCC1CCC(C(=O)O)CC1` (stereo unspecified), 44.1% (active). `COc1ccc(CCn2c(N)c(C(=O)NCc3ccco3)c3nc4ccccc4nc32)cc1OC`: the inhibition was 1.65% (inactive). As for `NC(=O)CC(NC(=O)Cc1cccc2ccccc12)c1ccc(NCCc2ccccc2F)c([N+](=O)[O-])c1` (stereo unspecified), the figure is 0.5% (inactive); as for `CCOc1ccc2c(c1)C(NC(C)=O)C(=O)N2CCN1CCOCC1` (stereo unspecified), 37.8% (active).

As for `CC(=O)N1C(=S)NC(=O)/C1=C1/C(=O)N(CC(=O)Nc2cccc(C)c2)c2ccccc21`, the inhibition was 4.65% (inactive). As for `O=C(Nc1nc(-c2ccccc2)cs1)c1ccccc1NS(=O)(=O)c1ccc(F)cc1`, the inhibition was 9.2% (inactive). As for `S=c1[nH]nc(-c2cc(-c3ccco3)[nH]n2)n1-c1cccc2ccccc12`, the figure is -16.1% (inactive); as for `CCOC(=O)c1c(C)oc2c1c(C=NCCC(=O)O)c(O)c1ccccc12`, -7.35% (inactive); as for `CN(NC(=O)c1ccc(Cl)cc1)c1ncc(C(F)(F)F)cc1Cl`, 4.95% (inactive). As for `CCCCn1c(=O)[nH]c2nc3cc(N)ccc3nc2c1=O`, the inhibition is 43.9% (active). Consider `Cc1ccc(-n2c(-c3cc(-c4ccco4)[nH]n3)n[nH]c2=S)c(Br)c1`, for which the inhibition was 16.4% (inactive). The same measure for `Cc1cccc(NC2=C(NCCO)C(=O)c3ccccc3C2=O)c1`: -25.1% (inactive); for `O=C1c2nc3cc(-c4ccco4)[nH]n3c(=O)c2CN1C1CCCCC1`: 29.8% (inactive).

As to `C=CCn1c(SCC(=O)N2N=C(c3ccco3)CC2c2ccco2)nnc1-c1ccncc1` (stereo unspecified), the inhibition was -5.2% (inactive). As for `O=C(CC1Nc2cccc3cccc(c23)NC1=O)Nc1ccccc1` (stereo unspecified), the figure is -22.9% (inactive); as for `Cc1cccn2c(=O)c3cc(S(=O)(=O)c4ccccc4)c(=N)n(Cc4ccco4)c3nc12`, 5.25% (inactive). The same measure for `COC(=O)c1cc2c(C)[nH]c(C)c2cc(C(=O)OC)c1=O`: 3.75% (inactive); for `C=CCn1c(N)c(C(=O)Nc2ccccc2)c2nc3ccccc3nc21`: 20.9% (inactive); for `COc1ccc(-n2c(N)c(C(=O)NCc3ccco3)c3nc4ccccc4nc32)cc1OC`: 11.5% (inactive). With `O=C(N/N=C/c1ccc([N+](=O)[O-])o1)c1cc(-c2ccc(-c3ccccc3)cc2)nc2ccccc12`, the inhibition was 4.6% (inactive). Regarding `CCOc1ccc(NC(=S)Nc2ccc3nsnc3c2)cc1`, the inhibition was 19.4% (inactive). With `Cc1ccc(S(=O)(=O)c2cc3c(=O)n4ccccc4nc3n(Cc3ccco3)c2=N)cc1`, the inhibition was -2.55% (inactive). Regarding `O=C(Nc1ccccc1)c1ccccc1CCc1ccccc1`, the inhibition was 2.45% (inactive).

In the case of `CNc1nnc(-c2cc3ccccc3oc2=O)s1`, the inhibition is 23.1% (inactive). With `N#Cc1c(N)nc2c(c1-c1ccc3c(c1)OCO3)CCc1ccccc1-2`, the inhibition is 13.8% (inactive). On to `CCc1nn(CC(=O)NC(C)CCc2ccccc2)c(=O)c2cc3cc(F)ccc3n12` (stereo unspecified), for which the inhibition was 16.4% (inactive). `Cc1ccc(-c2nc3cc(N)ccc3o2)cc1`: the inhibition was 55.7% (active). As for `O=C1NNC(c2ccccc2)=N/C1=C\c1ccccc1Cl`, the figure is -7.9% (inactive); as for `O=C(Nc1ccc(-n2nncc2-c2ccco2)cc1)c1cc2ccccc2oc1=O`, 9.4% (inactive); as for `Fc1cccc(-n2c(-c3cccs3)nc3nc4ccccc4nc32)c1`, 30.1% (active). As to `CC1=Nc2nc(N3CCCCC3)c(C#N)c3c4c(nc(c23)N1)N(c1ccc(C(C)C)cc1)C(=O)C4`, the inhibition is 15.2% (inactive).

With `C[n+]1cccc2cccc([O-])c21`, the inhibition is 5.4% (inactive).

In the case of `Cn1c2ccccc2c2cnn(CC(=O)Nc3ccc(Cl)cc3)c(=O)c21`, the inhibition was 15.8% (inactive). Regarding `COc1ccc(CN2C(=O)Cc3c2nc(N)c2c(N)nc(N4CCOCC4)c(C#N)c32)cc1`, the inhibition was 42.5% (active). The same measure for `COc1ccccc1-n1cnc2c(c1=O)c1nc3ccccc3nc1n2-c1ccc(C)c(C)c1`: 2% (inactive). `O=C(COc1ccc2oc(-c3ccco3)cc(=O)c2c1)N1CCCCC1`: the inhibition is 39.8% (active). As for `Cc1nnc(N/N=C\c2ccc(-c3ccccc3[N+](=O)[O-])o2)n1N`, the inhibition is 16% (inactive). In the case of `O=C1C(=O)c2ccccc2C(O)=C1CCCCl`, the inhibition was -11.4% (inactive). As to `CC1CCCN(c2nc3ccccc3nc2C(C#N)S(=O)(=O)c2ccccc2)C1` (stereo unspecified), the inhibition is 11.8% (inactive). The same measure for `COc1ccc2cc3c(N)nn(C(=O)Cc4ccc(Cl)cc4)c3nc2c1`: 23.9% (inactive); for `O=C(Nc1ccc(N2C(=O)C3C4C=CC(C4)C3C2=O)cc1)Nc1cccnc1` (stereo unspecified): 16.1% (inactive). The same measure for `CC(C)CC(=O)Nc1ccc(C(=O)Cn2nc(C(=O)O)c3ccccc3c2=O)cc1`: -7.35% (inactive).
